21 compounds from PubChem BioAssay (NCI) can be followed below.

Each structure is given as a SMILES string. This is part of a sample that, as a whole, favours compounds with a hit. Of some 79,000 tested, about 15% had one in any assay. Values without a mark were called inactive. The source made the active and inactive calls. No stated cut-off is given here; in the data, active means growth inhibition above about 70%; inactive means the rest.

The nature of test [1]: NCI Yeast Anticancer Drug Screen. Data for the rad50 strain (AID 155).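 Further: 0% = growth of vehicle-only cultures of the same strain.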 The note with it: S. cerevisiae rad50 strain growth inhibition; at 50.0 µM; stronger effect = higher value. An outline of the steps: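 Yeast carrying a defined DNA repair defect were exposed to test compounds, and growth was compared with vehicle-treated controls to give percent inhibition.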
A short description of test [2]: NCI Yeast Anticancer Drug Screen. Data for the mec2-1 strain (AID 157). Conditions: S. cerevisiae mec2-1 strain, at 50.0 µM, stronger effect = higher value. The essentials: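 Vehicle-treated cultures served as reference for growth inhibition of compound-exposed mec2-1 yeast.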
Test [3] is described as follows: NCI Yeast Anticancer Drug Screen. Data for the sgs1 mgt1 strain (AID 161).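 Further: 0% = growth of cultures given vehicle only.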 Conditions: S. cerevisiae sgs1 mgt1 strain, at 50.0 µM, stronger effect = higher value. An outline of the steps: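 Genetically altered yeast, compound exposure, growth inhibition relative to vehicle.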
Test [4] in a line: NCI Yeast Anticancer Drug Screen. Data for the cln2 rad14 strain (AID 165).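 Further: 0% = growth equal to vehicle treated cultures.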 The note with it: S. cerevisiae cln2 rad14 strain, at 50.0 µM, stronger effect = higher value. The essentials: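 Each compound was tested on cln2 rad14 yeast. Inhibition of growth was calculated against vehicle-exposed controls.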
Test [5] can be described thus: NCI Yeast Anticancer Drug Screen. Data for the bub3 strain (AID 167). Conditions: S. cerevisiae bub3 mutant strain, at 50.0 µM, stronger effect = higher value. An outline of the steps:
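Compounds were applied to a genetically altered yeast strain carrying a cell-cycle control defect. Growth inhibition was scored against vehicle-treated controls.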

Test [6] in a line: NCI Yeast Anticancer Drug Screen. Data for the mlh1 rad18 strain (AID 175). Conditions: S. cerevisiae mlh1 rad18 strain growth inhibition; at 50.0 µM; stronger effect = higher value. The essentials: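 Vehicle-treated cultures served as the reference for growth inhibition in a yeast strain carrying DNA damage repair alterations exposed to each compound.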

Regarding `CCOC(=O)/C(C#N)=C(\C)c1ccccc1`, the growth inhibition in test [1] was 9.65%; in test [2] it was -5.3%; in test [3], 1.2%; in test [4], 5.15%; in test [5], -25.7%; in test [6] it was -17.6%.
On to `CCOC(=O)C(O)(NC(=O)Nc1ccc(F)cc1)C(F)(F)F` (stereo unspecified), for which the growth inhibition was -22.4% in test [1]; -22.3% in test [2]; -72.9% in test [3]; -35.9% in test [4]; -37.3% in test [5]; -60.9% in test [6].
For the compound `Oc1ccc(-c2csc(Nc3ccccn3)n2)cc1O`, the growth inhibition was 98.4% (active) in test [1]; 99% (active) in test [2]; 99% (active) in test [3]; 97.2% (active) in test [4]; 97.7% (active) in test [5]; 98.8% (active) in test [6].
`O=C(NNS(=O)(=O)c1ccccc1)c1cccc([N+](=O)[O-])c1`: the growth inhibition in test [1] is -0.95%; in test [2] it was -18.8%; in test [3], 7.25%; in test [4], 8.2%; in test [5], 5%; in test [6], -11.4%.
In the case of `c1ccc([P+](CCNCCNCC[P+](c2ccccc2)(c2ccccc2)c2ccccc2)(c2ccccc2)c2ccccc2)cc1`, the growth inhibition in test [1] was 6.3%; in test [2] it was 9.25%; in test [3], -13.8%; in test [4] it was 5.65%; in test [5], -5.2%; in test [6], -0.6%.
On to `C=CN1C(=O)NC(C)(CC(C)C)C1=O` (stereo unspecified), for which the growth inhibition is -1.15% in test [1]; -10.2% in test [2]; -6% in test [3]; 6.75% in test [4]; -7.25% in test [5]; 18.4% in test [6].
As to `CC(=O)CCC(=O)OCc1ccccc1`, the growth inhibition in test [1] is 35.1%; in test [2] it was 7.75%; in test [3] it was 1.3%; in test [4], 10.3%; in test [5], -3%; in test [6], 4.2%.
In the case of `Cc1cc([N+](C)(C)C)c(C(C)C)cc1O`, the growth inhibition was -0.45% in test [1]; 5.7% in test [2]; 6.25% in test [3]; 9.55% in test [4]; 11% in test [5]; 0.25% in test [6].
Consider `O=C(Oc1ccc(-c2ccccc2)cc1)c1cccc([N+](=O)[O-])c1`, for which the growth inhibition is -10.1% in test [1]; -4.5% in test [2]; 7.1% in test [3]; -11.4% in test [4]; 27.5% in test [5]; 0.2% in test [6].
On to `COC(=O)/C(C#N)=C1\CCC(O)N1C` (stereo unspecified), for which the growth inhibition in test [1] is 11.9%; in test [2], -10.8%; in test [3] it was 5.8%; in test [4], 6.2%; in test [5] it was 3%; in test [6], 9.6%.
`CC1=CC2C3C(=O)OC(=O)C3C1C(Cc1ccccc1)N2C` (stereo unspecified): the growth inhibition in test [1] is 14.5%; in test [2], -1.85%; in test [3], 10.6%; in test [4], 12.9%; in test [5], -6.55%; in test [6] it was 21.5%.
Turning to `NC(=O)CNC(=O)c1ccc(N)cc1`, the growth inhibition in test [1] was 16.8%; in test [2], 7.6%; in test [3], 11.2%; in test [4], 15.6%; in test [5] it was 1.25%; in test [6] it was 18.4%.
For `C=C(Br)CN=CN(C)C`, the growth inhibition in test [1] is 23.6%; in test [2], 1.35%; in test [3], 10.9%; in test [4] it was 1.35%; in test [5], -10.1%; in test [6], 23.1%.
In the case of `CCCCNC(=O)Oc1c(Cl)cc(Cl)c(Cl)c1[N+](=O)[O-]`, the growth inhibition is 16.2% in test [1]; 10.1% in test [2]; 17.9% in test [3]; 4.4% in test [4]; -11.1% in test [5]; 21.2% in test [6].
Regarding `C/C(=N\N=C(N)N)c1sc(-c2nc(C)c(/C(C)=N/N=C(N)N)s2)nc1C`, the growth inhibition in test [1] was 4.35%; in test [2] it was -11.2%; in test [3] it was -13.3%; in test [4], 26.4%; in test [5] it was 6.85%; in test [6], 19.6%.
On to `O=c1cc[nH]c2ccc(Cl)cc12`, for which the growth inhibition in test [1] is -10.2%; in test [2], 5.3%; in test [3], -4.4%; in test [4] it was -33.4%; in test [5], -7.1%; in test [6], -1.45%.
In the case of `Cc1nn(-c2nc(-c3ccccc3)cs2)c(C)c1C`, the growth inhibition was -6.05% in test [1]; -8.6% in test [2]; -20.6% in test [3]; 2.9% in test [4]; -0.5% in test [5]; -8.2% in test [6].
Consider `[N-]=[N+]=NC1=NNC2(C(=O)N1)c1ccccc1-c1ccccc12`, for which the growth inhibition in test [1] was -6.35%; in test [2], -17.5%; in test [3], -22.9%; in test [4] it was -5.75%; in test [5], -30.1%; in test [6] it was -18.6%.
`CCN(CC)CCCO`: the growth inhibition is 27.8% in test [1]; -12.3% in test [2]; -7.75% in test [3]; -8.8% in test [4]; -4.6% in test [5]; 20.1% in test [6].
Consider `COC(=O)C(CCc1ccc([N+](=O)[O-])cc1)(CCc1ccc([N+](=O)[O-])cc1)C(=O)OC`, for which the growth inhibition in test [1] is 19.2%; in test [2] it was 3.25%; in test [3], 4.15%; in test [4], -17.9%; in test [5], 24.2%; in test [6], 34.9%.
`C=C1C(=O)O[C@@H]2/C=C(\C)CC/C=C(/C)CC[C@@H]12`: the growth inhibition is 45.8% in test [1]; 52.2% in test [2]; 61.6% in test [3]; 32.8% in test [4]; 54.4% in test [5]; 58.1% in test [6].
